Measured values published in PubChem BioAssay (NCI).
Compounds without any hit were thinned out: in the full panel of roughly 83,000, 20% have a hit.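 Each cell line was grown in a 96-well plate and treated with one concentration of compound for 48 hours. Values below 10 were considered active.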 Unmarked numbers belong to inactive results. The source made the active and inactive calls.

Assays:
Test in all cases: NCI-60 one-dose screen, 48 h (100 = growth as untreated, 0 = no growth, -100 = all killed)
NCI-H226 lung = details: 10 µM
NCI-H322M lung = details: 10 µM unless noted
HOP-62 NSCLC = details: 10 µM unless noted
NCI-H460 lung = details: 10 µM unless noted
HOP-92 NSCLC = details: 10 µM unless noted
NCI-H522 lung = details: 10 µM
A549/ATCC NSCLC = details: 10 µM unless noted
786-0 renal = details: 10 µM unless noted
COLO 205 colon = details: 10 µM unless noted

CN1CCc2cccc3c2C1Cc1ccc(O)c(O)c1-3 (configuration not stated)
growth (NCI-H226 lung): 80.8%
growth (NCI-H322M lung): 109%
growth (HOP-62 NSCLC): 87.8%
growth (NCI-H460 lung): 111%
growth (HOP-92 NSCLC): 106%
growth (NCI-H522 lung): 39.5%
growth (A549/ATCC NSCLC): 95.6%
growth (786-0 renal): 86.2%
growth (COLO 205 colon): 90.5%

Cc1ccc2c(c1)c(Sc1ccc(C(=O)NO)cc1)c1n2CN(C)CC1
growth (NCI-H226 lung): -0.932% (active)
growth (NCI-H322M lung): 31.1%
growth (HOP-62 NSCLC): 33.7%
growth (NCI-H460 lung): 7.16% (active)
growth (HOP-92 NSCLC): 27.9%
growth (A549/ATCC NSCLC): 1.5% (active)
growth (786-0 renal): 37.7%
growth (COLO 205 colon): 14.1%

C[C@H]1C(=O)C23CCC1C[C@@]21O[C@@H]2C(C)(C)C=CC(=O)C23COC1=O
growth (NCI-H226 lung): 94.2%
growth (NCI-H322M lung): 105%
growth (HOP-62 NSCLC): 101%
growth (NCI-H460 lung): 101%
growth (HOP-92 NSCLC): 114%
growth (NCI-H522 lung): 93.2%
growth (A549/ATCC NSCLC): 83.9%
growth (786-0 renal): 109%
growth (COLO 205 colon): 105%

O=C(O)C[C@H](O)C[C@H](O)/C=C/c1c(C2CC2)nc2ccccc2c1-c1ccc(F)cc1
growth (NCI-H226 lung): 65.6%
growth (NCI-H322M lung): 58.1%
growth (HOP-62 NSCLC): 84.9%
growth (NCI-H460 lung): 94.4%
growth (HOP-92 NSCLC): -12% (active)
growth (NCI-H522 lung): 53.7%
growth (A549/ATCC NSCLC): 105%
growth (786-0 renal): 91.9%
growth (COLO 205 colon): 102%

Cc1nc2cc(Nc3nc(NCCO)nc(Nc4ccc(F)cc4)n3)ccc2n1Cc1ccccc1
growth (NCI-H226 lung): 91.6%
growth (NCI-H322M lung): 98.9%
growth (HOP-62 NSCLC): 94%
growth (NCI-H460 lung): 83.5%
growth (HOP-92 NSCLC): 49.9%
growth (NCI-H522 lung): 85.6%
growth (A549/ATCC NSCLC): 74.1%
growth (786-0 renal): 94.7%
growth (COLO 205 colon): 94.5%

NS(=O)(=O)c1cc(Br)c2c(c1)S(=O)(=O)NCN2
growth (NCI-H226 lung): 113%
growth (NCI-H322M lung): 119%
growth (HOP-62 NSCLC): 113%
growth (NCI-H460 lung): 112%
growth (HOP-92 NSCLC): 93%
growth (NCI-H522 lung): 102%
growth (A549/ATCC NSCLC): 101%
growth (786-0 renal): 106%
growth (COLO 205 colon): 114%

COc1ccc(/C=C2\CN(Cc3cn(CCCNc4ccnc5cc(Cl)ccc45)nn3)C/C(=C\c3ccc(OC)c(OC)c3)C2=O)cc1OC
growth (NCI-H226 lung): -52.4% (active)
growth (NCI-H322M lung): 22.7%
growth (HOP-62 NSCLC): -1.63% (active)
growth (NCI-H460 lung): -5.13% (active)
growth (HOP-92 NSCLC): 25.5%
growth (NCI-H522 lung): 0.468% (active)
growth (A549/ATCC NSCLC): 5.33% (active)
growth (786-0 renal): -1.83% (active)
growth (COLO 205 colon): 1.93% (active)

COC(=O)c1cc(-c2ccc(C)cc2)n(C(=O)CSc2nc3sc(C(N)=O)c(C)c3c(=O)n2Cc2ccccc2)n1
growth (NCI-H226 lung): 103%
growth (NCI-H322M lung): 129%
growth (HOP-62 NSCLC): 98.6%
growth (NCI-H460 lung): 103%
growth (HOP-92 NSCLC): 92.5%
growth (A549/ATCC NSCLC): 107%
growth (786-0 renal): 102%
growth (COLO 205 colon): 93.5%

CON=C1C[C@]2(C[C@@H]3C[C@@H](C/C=C(\C)C[C@@H](C)/C=C/C=C4\CO[C@@H]5[C@H](O)C(C)=C[C@@H](C(=O)O3)[C@]45O)O2)O[C@H](/C(C)=C/C(C)C)[C@H]1C
growth (NCI-H226 lung): 72%
growth (NCI-H322M lung): 72.1%
growth (HOP-62 NSCLC): 76.5%
growth (NCI-H460 lung): 39.3%
growth (HOP-92 NSCLC): 24.8%
growth (NCI-H522 lung): 50.5%
growth (A549/ATCC NSCLC): 48.7%
growth (786-0 renal): 65.5%
growth (COLO 205 colon): 59.1%

O=C1/C(=C/c2ccc(F)cc2)CN(Cc2cn(CCNc3ccnc4cc(Cl)ccc34)nn2)C/C1=C\c1ccc(F)cc1
growth (NCI-H226 lung): -62.3% (active)
growth (NCI-H322M lung): -0.345% (active)
growth (HOP-62 NSCLC): -55.3% (active)
growth (NCI-H460 lung): -42.8% (active)
growth (HOP-92 NSCLC): -50.5% (active)
growth (NCI-H522 lung): -75.4% (active)
growth (A549/ATCC NSCLC): -31.3% (active)
growth (786-0 renal): -66.2% (active)
growth (COLO 205 colon): -53.4% (active)

CC(C)N1CCN(c2ccc(OC[C@H]3CO[C@](Cn4cncn4)(c4ccc(Cl)cc4Cl)O3)cc2)CC1
growth (NCI-H226 lung): 93.6%
growth (NCI-H322M lung): 106%
growth (HOP-62 NSCLC): 81%
growth (NCI-H460 lung): 103%
growth (HOP-92 NSCLC): 71.2%
growth (NCI-H522 lung): 78%
growth (A549/ATCC NSCLC): 89.6%
growth (786-0 renal): 99.2%
growth (COLO 205 colon): 62.9%

Cc1ccc(C)c2c1sc1nc3nc4sc5ccccc5n4c(=N)c3c(=O)n12
growth (NCI-H226 lung): 115%
growth (NCI-H322M lung): 120%
growth (HOP-62 NSCLC): 97.3%
growth (NCI-H460 lung): 95.5%
growth (HOP-92 NSCLC): 72.3%
growth (NCI-H522 lung): 116%
growth (A549/ATCC NSCLC): 111%
growth (786-0 renal): 100%
growth (COLO 205 colon): 109%

COc1cc(C2C3=C(COC3=O)N(CCO)c3cc4c(cc32)OCO4)cc(OC)c1O (configuration not stated)
growth (NCI-H226 lung): 61.7%
growth (NCI-H322M lung): 52.5%
growth (HOP-62 NSCLC): 41.7%
growth (NCI-H460 lung): 16.1%
growth (HOP-92 NSCLC): 66%
growth (NCI-H522 lung): -40.7% (active)
growth (A549/ATCC NSCLC): 52.1%
growth (786-0 renal): 20%
growth (COLO 205 colon): 7.23% (active)

Clc1ccc(Nc2ccnc(N3CCN(c4ccnc5cc(Cl)ccc45)CC3)n2)cc1
growth (NCI-H226 lung): 62.5%
growth (NCI-H322M lung): 48.6%
growth (HOP-62 NSCLC): 47.4%
growth (NCI-H460 lung): 48.4%
growth (HOP-92 NSCLC): 39.4%
growth (NCI-H522 lung): 35.1%
growth (A549/ATCC NSCLC): 48.6%
growth (786-0 renal): 48.4%
growth (COLO 205 colon): 46.5%

CC1=C(C/C=C(\C)CCC[C@H](C)CCC[C@H](C)CCCC(C)C)C(=O)c2ccccc2C1=O
growth (NCI-H226 lung): 110%
growth (NCI-H322M lung): 103%
growth (HOP-62 NSCLC): 115%
growth (NCI-H460 lung): 114%
growth (HOP-92 NSCLC): 111%
growth (NCI-H522 lung): 107%
growth (A549/ATCC NSCLC): 103%
growth (786-0 renal): 103%
growth (COLO 205 colon): 110%

O=c1ccc2ccccc2o1
growth (NCI-H226 lung): 102%
growth (NCI-H322M lung): 115%
growth (HOP-62 NSCLC): 108%
growth (NCI-H460 lung): 114%
growth (NCI-H522 lung): 94.3%
growth (A549/ATCC NSCLC): 94%
growth (786-0 renal): 105%
growth (COLO 205 colon): 114%

COc1cc(NC(=O)COc2ccccc2)c(C(N)=O)cc1OC
growth (NCI-H226 lung): 76.5%
growth (NCI-H322M lung): 40.1%
growth (HOP-62 NSCLC): 30.5%
growth (NCI-H460 lung): 7.91% (active)
growth (NCI-H522 lung): -9.94% (active)
growth (A549/ATCC NSCLC): 20.5%
growth (786-0 renal): 44.4%
growth (COLO 205 colon): 8.28% (active)

COC(=O)CCC(=O)c1ccccc1
growth (NCI-H226 lung): 115%
growth (NCI-H322M lung): 119%
growth (HOP-62 NSCLC): 116%
growth (NCI-H522 lung): 106%
growth (A549/ATCC NSCLC): 95.4%
growth (786-0 renal): 94.7%
growth (COLO 205 colon): 115%

O=C1C(Cl)=C(NCCCN2CCOCC2)C(=O)c2ccccc21
growth (NCI-H226 lung): 107%
growth (NCI-H322M lung): 98.5%
growth (NCI-H460 lung): 99.2%
growth (HOP-92 NSCLC): 106%
growth (NCI-H522 lung): 89.9%
growth (A549/ATCC NSCLC): 98.8%
growth (786-0 renal): 113%
growth (COLO 205 colon): 86.9%

CCCCC/C=C\C/C=C/CCCCCCCCNC(=O)Nc1ccc([N+](=O)[O-])cc1
growth (NCI-H226 lung): 93.5%
growth (NCI-H322M lung): 120%
growth (NCI-H460 lung): 84.4%
growth (HOP-92 NSCLC): -1.17% (active)
growth (NCI-H522 lung): 41.5%
growth (A549/ATCC NSCLC): 97%
growth (786-0 renal): 102%
growth (COLO 205 colon): 95%

Cc1ccc(C(=O)Nc2ccccc2N)cc1
growth (NCI-H226 lung): 74.5%
growth (NCI-H322M lung): 71.6%
growth (HOP-62 NSCLC): 92.2%
growth (NCI-H460 lung): 66%
growth (NCI-H522 lung): 70%
growth (A549/ATCC NSCLC): 90.8%
growth (786-0 renal): 75.4%
growth (COLO 205 colon): 94.6%

O=C(CCCCCCC(=O)Nc1ccc2c(c1)/C(=C/c1ccc[nH]1)C(=O)N2)NO
growth (NCI-H226 lung): 27.6%
growth (NCI-H322M lung): 15.1%
growth (NCI-H460 lung): 25.8%
growth (HOP-92 NSCLC): -19.7% (active)
growth (NCI-H522 lung): 14.8%
growth (A549/ATCC NSCLC): 34.9%
growth (786-0 renal): 26.2%
growth (COLO 205 colon): -58.6% (active)

CC(C)NCC(O)COc1ccc(CCOCC2CC2)cc1 (configuration not stated)
growth (NCI-H226 lung): 90.7%
growth (NCI-H322M lung): 106%
growth (HOP-62 NSCLC): 104%
growth (NCI-H460 lung): 108%
growth (NCI-H522 lung): 118%
growth (A549/ATCC NSCLC): 99.5%
growth (786-0 renal): 100%
growth (COLO 205 colon): 116%

O=S(=O)(OCCO)c1ccccc1
growth (NCI-H226 lung): 98.1%
growth (NCI-H322M lung): 103%
growth (HOP-62 NSCLC): 126%
growth (HOP-92 NSCLC): 101%
growth (NCI-H522 lung): 95.5%
growth (A549/ATCC NSCLC): 97.2%
growth (786-0 renal): 108%
growth (COLO 205 colon): 118%

COc1ccc(-c2nc(Nc3ccc(F)cc3)nc(Nc3ccc4c(c3)nc(C)n4Cc3ccccc3)n2)cc1
growth (NCI-H226 lung): 66.6%
growth (NCI-H322M lung): 82.4%
growth (NCI-H460 lung): 30.3%
growth (HOP-92 NSCLC): 39.7%
growth (NCI-H522 lung): 55.4%
growth (A549/ATCC NSCLC): 32%
growth (786-0 renal): 46.7%
growth (COLO 205 colon): 28.2%
